These results are taken from PubChem BioAssay (NCI).

Assay [1] in a line: NCI Yeast Anticancer Drug Screen. Data for the rad50 strain (AID 155).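 Also: 0% = growth of vehicle-only cultures of the same strain.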 To be noted: S. cerevisiae rad50 strain growth inhibition, active compounds read high. A digest of the protocol: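 Compounds were tested on a yeast strain with an engineered DNA damage repair alteration; the reported value is growth inhibition normalised to vehicle treatment.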
Assay [2] is described as follows: NCI Yeast Anticancer Drug Screen. Data for the mec2-1 strain (AID 157). The settings on record: S. cerevisiae mec2-1 strain, active compounds read high. A digest of the protocol: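 Using mec2-1 yeast: add compound, measure growth, express inhibition versus vehicle-treated cultures.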
Assay [3] is described as follows: NCI Yeast Anticancer Drug Screen. Data for the sgs1 mgt1 strain (AID 161).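 Also: 0% = growth of cultures given vehicle only.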 To be noted: S. cerevisiae sgs1 mgt1 strain, active compounds read high. In a few lines: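 Compounds are added to genetically altered yeast, and growth is compared with cultures given vehicle alone to give percent inhibition.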
The nature of assay [4]: NCI Yeast Anticancer Drug Screen. Data for the cln2 rad14 strain (AID 165).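 Also: 0% = growth equal to vehicle treated cultures.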 The settings on record: S. cerevisiae cln2 rad14 strain, active compounds read high. A digest of the protocol:
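Yeast strain cln2 rad14, bearing defects in cell cycle control and DNA repair, serves as the test system; values reflect growth inhibition compared with vehicle.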

Assay [5] can be described thus: NCI Yeast Anticancer Drug Screen. Data for the bub3 strain (AID 167). The settings on record: S. cerevisiae bub3 mutant strain, active compounds read high. A digest of the protocol: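 Growth of a checkpoint-deficient yeast mutant is measured after compound exposure. Values represent inhibition relative to vehicle.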
A short description of assay [6]: NCI Yeast Anticancer Drug Screen. Data for the mlh1 rad18 strain (AID 175). To be noted: S. cerevisiae mlh1 rad18 strain growth inhibition, active compounds read high. A digest of the protocol: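 Steps: expose repair-defective yeast to compound; measure growth; express inhibition against vehicle-treated controls.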
Where [7] appears, read: at 5.0 µM (retest, dose inferred, filed as 0.5).
Where [8] appears, read: at 50.0 µM (retest, dose inferred, filed as 5.0).

The panel holds about 79,000 compounds, 15% with a hit somewhere; the sample as a whole holds those more often. A number with no mark means an inactive call. Calls of active or inactive are those of the source. Rule as the data show it: active = growth inhibition above about 70%; inactive = the rest.

Take `CNC(=O)OC(C)CN1c2ccccc2Sc2ccc(Cl)cc21` (centres undefined): the growth inhibition in assay [1] (setting [7]) was 12%; in assay [1] (setting [8]) it was 97% (active); in assay [1] (at 50.0 µM) it was 89.1% (active); in assay [2] (setting [7]), -11%; in assay [2] (setting [8]) it was 99% (active); in assay [2] (at 50.0 µM), 84.5% (active). Also, the growth inhibition was 2% in assay [3] (setting [7]); 45% in assay [3] (setting [8]); 90.9% (active) in assay [3] (at 50.0 µM); 19% in assay [4] (setting [7]); 98% (active) in assay [4] (setting [8]); 86.5% (active) in assay [4] (at 50.0 µM). Also, the growth inhibition in assay [5] (setting [7]) was 26%; in assay [5] (setting [8]) it was 98% (active); in assay [5] (at 50.0 µM), 88.3% (active); in assay [6] (setting [7]) it was 19%; in assay [6] (setting [8]), 98% (active); in assay [6] (at 50.0 µM) it was 88.2% (active).

Turning to `Cc1ccc2c(ccc3c[n+]4c5ccccc5ccc4n32)c1`, the growth inhibition in assay [1] (setting [7]) is 96% (active); in assay [1] (setting [8]), 99% (active); in assay [1] (at 50.0 µM) it was 99.4% (active); in assay [2] (setting [7]), 92% (active); in assay [2] (setting [8]) it was 99% (active); in assay [2] (at 50.0 µM) it was 99.5% (active). Further, the growth inhibition was 95% (active) in assay [3] (setting [7]); 100% (active) in assay [3] (setting [8]); 98.7% (active) in assay [3] (at 50.0 µM); 94% (active) in assay [4] (setting [7]); 99% (active) in assay [4] (setting [8]); 97.3% (active) in assay [4] (at 50.0 µM). The growth inhibition in assay [5] (setting [7]) is 93% (active); in assay [5] (setting [8]), 99% (active); in assay [5] (at 50.0 µM), 99.3% (active); in assay [6] (setting [7]), 95% (active); in assay [6] (setting [8]), 99% (active); in assay [6] (at 50.0 µM), 99.2% (active).

On to `CC1CC(C)CC(NC2=NCCO2)C1` (centres undefined), for which the growth inhibition is 13% in assay [1] (setting [7]); -5% in assay [1] (setting [8]); -4.1% in assay [1] (at 50.0 µM); 6% in assay [2] (setting [7]); -5% in assay [2] (setting [8]); 22.2% in assay [2] (at 50.0 µM). Besides, the growth inhibition in assay [3] (setting [7]) is 12%; in assay [3] (setting [8]) it was 13%; in assay [3] (at 50.0 µM), 21.6%; in assay [4] (setting [7]), 11%; in assay [4] (setting [8]) it was 7%; in assay [4] (at 50.0 µM) it was 27.6%. The growth inhibition in assay [5] (setting [7]) is 27%; in assay [5] (setting [8]), 15%; in assay [5] (at 50.0 µM), 7.8%; in assay [6] (setting [7]), 8%; in assay [6] (setting [8]), -12%; in assay [6] (at 50.0 µM), 21.1%.

Take `NC1=CC(=O)c2ccccc2C1=O`: the growth inhibition is 18% in assay [1] (setting [7]); 84% (active) in assay [1] (setting [8]); 94.5% (active) in assay [1] (at 50.0 µM); 1% in assay [2] (setting [7]); 48% in assay [2] (setting [8]); 62.3% in assay [2] (at 50.0 µM). The growth inhibition was 26% in assay [3] (setting [7]); 57% in assay [3] (setting [8]); 85.2% (active) in assay [3] (at 50.0 µM); 9% in assay [4] (setting [7]); 33% in assay [4] (setting [8]); -1.65% in assay [4] (at 50.0 µM). The growth inhibition in assay [5] (setting [7]) was 42%; in assay [5] (setting [8]), 93% (active); in assay [5] (at 50.0 µM), 93.8% (active); in assay [6] (setting [7]) it was 31%; in assay [6] (setting [8]), 84% (active); in assay [6] (at 50.0 µM), 95.5% (active).

Consider `N#CC(C#N)C(C#N)c1ccc(Cl)c(Cl)c1` (centres undefined), for which the growth inhibition in assay [1] (setting [7]) is 79% (active); in assay [1] (setting [8]) it was 99% (active); in assay [1] (at 50.0 µM) it was 99.7% (active); in assay [2] (setting [7]) it was 72% (active); in assay [2] (setting [8]), 100% (active); in assay [2] (at 50.0 µM) it was 99.7% (active). Further, the growth inhibition in assay [3] (setting [7]) is 36%; in assay [3] (setting [8]), 100% (active); in assay [3] (at 50.0 µM), 99.8% (active); in assay [4] (setting [7]), 25%; in assay [4] (setting [8]) it was 99% (active); in assay [4] (at 50.0 µM), 99.4% (active). The growth inhibition in assay [5] (setting [7]) was 99% (active); in assay [5] (setting [8]), 99% (active); in assay [5] (at 50.0 µM) it was 99.7% (active); in assay [6] (setting [7]), 70% (active); in assay [6] (setting [8]), 100% (active); in assay [6] (at 50.0 µM), 99.5% (active).

As to `O=C1C(=O)N(c2cc(Cl)ccc2Cl)C(=O)C(=O)C1c1nc2ccccc2o1`, the growth inhibition was 4% in assay [1] (setting [7]); 4% in assay [1] (setting [8]); 53.2% in assay [1] (at 50.0 µM); 15% in assay [2] (setting [7]); 15% in assay [2] (setting [8]); 37.9% in assay [2] (at 50.0 µM). For the same compound, the growth inhibition in assay [3] (setting [7]) was 22%; in assay [3] (setting [8]) it was 22%; in assay [3] (at 50.0 µM), 36.8%; in assay [4] (setting [7]), 10%; in assay [4] (setting [8]) it was 10%; in assay [4] (at 50.0 µM) it was 81.2% (active). Also, the growth inhibition is 2% in assay [5] (setting [7]); 2% in assay [5] (setting [8]); 57.1% in assay [5] (at 50.0 µM); 12% in assay [6] (setting [7]); 12% in assay [6] (setting [8]); 31.9% in assay [6] (at 50.0 µM).

`COc1ccc([C@H]2c3cc4c(cc3OC(O)(CO)[C@H]2C(=O)O)OCO4)c(OC)c1` (some centres undefined) (tested in a mixture with another compound): the growth inhibition in assay [1] (setting [7]) is 9%; in assay [1] (setting [8]), 63%; in assay [1] (at 50.0 µM), 57%; in assay [2] (setting [7]) it was 15%; in assay [2] (setting [8]), 48%; in assay [2] (at 50.0 µM) it was 48.4%. Also, the growth inhibition is 0% in assay [3] (setting [7]); 44% in assay [3] (setting [8]); 44.1% in assay [3] (at 50.0 µM); 0% in assay [4] (setting [7]); 35% in assay [4] (setting [8]); 28% in assay [4] (at 50.0 µM). The growth inhibition in assay [6] (setting [7]) is 6%; in assay [6] (setting [8]), 86% (active); in assay [6] (at 50.0 µM) it was 80.5% (active).

Take `CC(=O)NC1=C(Oc2ccccc2)C(=O)c2ccccc2C1=O`: the growth inhibition is 94% (active) in assay [1] (setting [7]); 99% (active) in assay [1] (setting [8]); 99.2% (active) in assay [1] (at 50.0 µM); 98% (active) in assay [2] (setting [7]); 100% (active) in assay [2] (setting [8]); 97.8% (active) in assay [2] (at 50.0 µM). Besides, the growth inhibition in assay [3] (setting [7]) was 88% (active); in assay [3] (setting [8]), 100% (active); in assay [3] (at 50.0 µM), 99.1% (active); in assay [4] (setting [7]), 89% (active); in assay [4] (setting [8]), 100% (active); in assay [4] (at 50.0 µM), 70% (active). In addition, the growth inhibition is 98% (active) in assay [5] (setting [7]); 100% (active) in assay [5] (setting [8]); 94.5% (active) in assay [5] (at 50.0 µM); 96% (active) in assay [6] (setting [7]); 99% (active) in assay [6] (setting [8]); 99.1% (active) in assay [6] (at 50.0 µM).

Take `Cc1cc(SC#N)cc(C)c1O`: the growth inhibition in assay [1] (setting [7]) is 6%; in assay [1] (setting [8]) it was 65%; in assay [1] (at 50.0 µM), 82% (active); in assay [2] (setting [7]) it was -3%; in assay [2] (setting [8]), 47%; in assay [2] (at 50.0 µM), 63.1%. In addition, the growth inhibition was -1% in assay [3] (setting [7]); 45% in assay [3] (setting [8]); 74% (active) in assay [3] (at 50.0 µM); 32% in assay [4] (setting [7]); 69% in assay [4] (setting [8]); 49% in assay [4] (at 50.0 µM). Further, the growth inhibition is -5% in assay [6] (setting [7]), 81% (active) in assay [6] (setting [8]) and 83.5% (active) in assay [6] (at 50.0 µM).

Regarding `COc1ccc(C(=O)Cc2nc3nnc(NC(=O)Nc4ccc(Cl)cc4)n3nc2CC(=O)c2ccc(OC)cc2)cc1`, the growth inhibition in assay [1] (setting [7]) is 2%; in assay [1] (setting [8]), 96% (active); in assay [1] (at 50.0 µM), 93.1% (active); in assay [2] (setting [7]) it was 7%; in assay [2] (setting [8]), 98% (active); in assay [2] (at 50.0 µM), 94.9% (active). Further, the growth inhibition is 1% in assay [3] (setting [7]); 98% (active) in assay [3] (setting [8]); 94.8% (active) in assay [3] (at 50.0 µM); -1% in assay [4] (setting [7]); 97% (active) in assay [4] (setting [8]); 93.5% (active) in assay [4] (at 50.0 µM). Also, the growth inhibition in assay [5] (setting [7]) is 7%; in assay [5] (setting [8]) it was 98% (active); in assay [5] (at 50.0 µM), 96.2% (active); in assay [6] (setting [7]) it was 4%; in assay [6] (setting [8]) it was 97% (active); in assay [6] (at 50.0 µM), 95.1% (active).
